# An excerpt weighted towards active compounds, which were near 0.89% of everything screened.
# LAP4 TOR yeast: alters LAP4-GFP fluorescence in TOR pathway yeast screen | 0.34% of 320,000 active | GFP response vs DMSO, % at 10 µM | S. cerevisiae LAP4-GFP multiplex, flow cytometry GFP, 3 h; median GFP as percent of DMSO wells | AID 2023;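 active = GFP response vs DMSO above a set limit, about the screen mean plus 3 SD, cut at about 150% in these data; inconclusive = under 70 cell events counted for the yeast strain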
# CIT2 TOR yeast: alters CIT2-GFP fluorescence in TOR pathway yeast screen | S. cerevisiae CIT2-GFP strain, flow cytometry, 3 h; 100 means same as DMSO wells | 0.065% of 320,000 active | GFP response vs DMSO, % at 10 µM;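 active = GFP response relative to DMSO above a set limit, near the screen mean plus 3 SD, cut at about 150% in these data; inconclusive = Fewer than 70 cells measured for a yeast strain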;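 also: ratio of well median GFP fluorescence to mean of DMSO wells on the plate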
# MEP2-GFP yeast: modulators of TOR pathway MEP2-GFP in S. cerevisiae; GFP response vs DMSO, % at 10 µM; AID 2016; 0.51% of 330,000 active; S. cerevisiae MEP2-GFP strain, flow cytometry GFP, 3 h; 100% = DMSO control level;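 active = GFP response versus DMSO above a set limit, roughly screen mean plus 3 SD, cut at about 180% in these data; inconclusive = fewer than 70 cells counted for a yeast strain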;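 also: median GFP fluorescence of the barcode-gated MEP2-GFP cells per well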
# AGP1 TOR yeast: alters AGP1-GFP fluorescence in TOR pathway yeast screen; GFP response vs DMSO, % at 10 µM; 0.02% of 320,000 active; S. cerevisiae AGP1-GFP multiplex flow cytometry, 3 h; GFP as percent of DMSO wells; AID 2066;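 active = GFP response relative to DMSO above a set limit, near screen average plus 3 SD, cut at about 150% in these data; inconclusive = fewer than 70 cells counted for the yeast strain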;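 also: median GFP channel fluorescence of the gated AGP1 strain per well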
# RPL19A TOR yeast: alters RPL19A-GFP fluorescence in TOR pathway yeast screen; S. cerevisiae RPL19A-GFP strain, flow cytometry, 3 h; active compounds read low; percent response vs DMSO, % at 10 µM; 0.3% of 330,000 active; AID 2025;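 active = percent response vs DMSO below 50%; inconclusive = fewer than 70 events counted for the yeast strain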;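 also: median channel GFP fluorescence of the barcoded RPL19A-GFP strain; ratio of sample median GFP to plate DMSO average so 100% = DMSO; lower means less RPL19A-GFP as with rapamycin TOR inhibition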
# The depositor's hits bear a star; ? = inconclusive; / = no result shown; [ ] = remark or other dose.
SMILES,LAP4 TOR yeast,CIT2 TOR yeast,MEP2-GFP yeast,AGP1 TOR yeast,RPL19A TOR yeast
CC(C)(C)C1=CC=C(C(C)(C)C)C(=O)C1=O,175*,95,91,92,97
Cc1ccc(S(=O)(=O)Nc2ccc(C(=O)N3CCOCC3)cc2)cc1,91,?,192*[may fluoresce violet],26,64
Oc1ccccc1N1CCN(c2ncccn2)CC1,110,86,93,98,93
CC(NC(=O)c1ccccc1)c1nc2ccccc2n1Cc1ccccc1F (stereo not given),71,?,293*[may fluoresce violet],?,16*[may fluoresce violet]
Cc1ccc(C)c(N=C2NC(=O)CS2)c1,87,?,340*[may fluoresce violet],?,43*[may fluoresce violet]
CN(C)c1cc[n+](CC(=O)Nc2cccc([N+](=O)[O-])c2)cc1,102,97,103,97,101
CC(C(=O)Nc1ccccc1)N(C)CCOc1ccccc1 (stereo not given),97,?,299*[may fluoresce violet],61,40*[may fluoresce violet]
CCOC(=O)c1ccc(N2C(=O)CC(Sc3nc(C)cc(C)n3)C2=O)cc1 (stereo not given),96,99,106,100,100
COc1cccc(-n2nnnc2SCC(=O)Nc2ccccc2OC)c1,97,100,97,98,98
COC(=O)c1ccc(CSc2nc3ccc(Cl)cc3[nH]2)o1,100,95,104,97,/
Cc1noc(C)c1COC(=O)/C=C/c1ccc(Cl)cc1,93,77,102,79,106
Cc1c(Br)c(O)c(Br)c2sc(=O)oc12,177*,76,100,57,48*
COCCNS(=O)(=O)c1ccc(OCC(=O)N2CCc3ccccc3C2)c(Cl)c1,106,100,103,100,105
CCc1ccccc1NC(=O)COC(=O)C1C2CC3OC(=O)C1C3C2 (stereo not given),101,?,754*[may fluoresce violet],24,49*[may fluoresce violet]
C#CCOCCOCCOCCNc1nc(N2CCN(C(=O)CCCCCCCCCCNC(=O)[C@H](CCCN=C(N)N)n3cc(C[C@@H](C)CC)nn3)CC2)nc(N2CCN(C(=O)CCCCCCCCCCNC(=O)[C@@H]([C@H](C)CC)n3cc(CCCCCN)nn3)CC2)n1,193*,76,92,83,70
COc1ccccc1NC(=O)COC(=O)c1ccc([N+](=O)[O-])s1,53,?,105,10,21*[may fluoresce violet]
C(=C\c1ccccc1)/C=N/Nc1nc2ccccc2[nH]1,95,107,106,103,107
O=C(N/N=C/c1cccs1)c1ccccn1,96,100,97,97,94
Cn1c(SCC(=O)NCC2CCCO2)nnc1-c1ccc(S(=O)(=O)N2CCCC2)cc1 (stereo not given),94,98,98,101,98
Cc1cccc(OCCCN2CCOCC2)c1C,95,108,111,101,101
CC(C)OC(=O)NC(C)(C)COC(=O)Nc1cccc(Cl)c1,101,89,94,92,97
O=C1N[C@@H](Cc2ccccc2)C(=O)N2[C@H]3Nc4ccccc4[C@@]3([C@]34C[C@H]5C(=O)N[C@@H](Cc6ccccc6)C(=O)N5[C@H]3Nc3ccccc34)C[C@@H]12,91,99,98,103,99
O=C(O)CSc1nnc(-c2cccc(S(=O)(=O)N3CCOCC3)c2)n1-c1cccc(Cl)c1,?,?,?,?,26*[may fluoresce violet]
O=C(NCC(=O)N1CCOCC1)c1ccc(Cl)cc1,102,97,99,109,92
CCOCCCn1c(=N)c(S(=O)(=O)c2ccccc2)cc2c(=O)n3cc(C)ccc3nc21,95,?,176*[may fluoresce violet],15,87
SMILES,LAP4 TOR yeast,CIT2 TOR yeast,MEP2-GFP yeast,AGP1 TOR yeast,RPL19A TOR yeast
COc1cccc2oc3ccc(C#CC4(N)CCCCC4)cc3c(=O)c12,128,84,93,88,100
CCOC(=O)c1[nH]c2ccccc2c1N=CN(CC)CC,88,?,556*[may fluoresce violet],/,40*[may fluoresce violet]
CC(C)N=C(Nc1ccccc1)c1cccnc1,90,?,177*[may fluoresce violet],22,34*[may fluoresce violet]
CC(=O)Nc1ccc(NC(=O)CN(C)CC(=O)Nc2ccccc2Br)cc1,98,101,102,93,101
COc1ccc(C(=O)NC(=S)Nc2ccc(CN3CCOCC3)cc2)cc1,151*,107,150,142,87
CCc1nnc(NC(=O)CSc2n[nH]c(-c3ccccc3O)n2)s1,155*,97,91,110,103
Cc1ccc(NC(=O)c2cccc3c2C(=O)N(C2CCCCC2)C3)c(Cl)c1,96,101,93,100,97
COc1ccc(OC)c(Nc2nc(-c3cccc([N+](=O)[O-])c3)nc3ccccc23)c1,84,?,184*[may fluoresce violet],25,30*[may fluoresce violet]
CCn1c(O)c(N=NC(=O)CNc2cccc(C)c2)c2ccccc21,90,?,525*[may fluoresce violet],15,74
Cc1cccc(C2=NN(c3ccc(Br)cc3)[C@@H](C(=O)N3CCOC3=O)[C@@H]2c2ccc(F)cc2)c1,119,?,296*[may fluoresce violet],15,69
Cc1ccc(NC(=O)NNC(=O)C2CC(c3cccs3)=NO2)cc1 (stereo not given),103,150*[may fluoresce green],112,112,95
COC(=O)c1ccc(COc2ncnc3ccccc23)o1,98,99,107,102,107
Cc1nnc2sc(SCC(=O)Nc3nccs3)nn2c1=O,65,?,235*[may fluoresce violet],?,22*[may fluoresce violet]
CCN(CC)C(=O)C1CCN(Cc2cccc(OCc3ccccc3)c2)CC1,99,101,105,106,99
CNC(=O)c1[nH]cnc1C(=O)Nc1ccccn1,430*[may fluoresce green],435*[may fluoresce green],622*[may fluoresce green],154*[may fluoresce green],155
CC(C)c1c(O)nc(SCC(=O)N2CCCCC2)[nH]c1=O,81,?,241*[may fluoresce violet],17,66
CCc1nnc2n1N=C(c1ccc(Cl)cc1)CS2,74,?,744*[may fluoresce violet],?,29*[may fluoresce violet]
NC(=O)C(c1cccc(Cl)c1)c1ncc(C(F)(F)F)cc1Cl (stereo not given),85,?,239*[may fluoresce violet],20,53
Cc1nn(C(=O)c2ccco2)c(C)c1Sc1ccccc1,87,108,176*,47,/
Cc1ccc(Cl)cc1NS(=O)(=O)c1ccc(-n2cccn2)cc1,90,100,100,94,92
CCOC(=O)c1c(N2C(=O)C3C4C=CC(O4)C3C2=O)sc2c1CCCC2 (stereo not given),173*,92,97,113,98
Cc1ccc(C(=O)CCS(=O)(=O)c2ccc(F)cc2)cc1,102,121,96,107,97
Cc1nnc(N/N=C/c2ccccc2C(F)(F)F)n1N,105,105,107,108,107
Cc1ccc(CCN2CC(C(=O)NCCCN3CCCCCC3)CC2=O)cc1 (stereo not given),103,?,184*[may fluoresce violet],/,61
N=c1c(C(=O)NCCc2ccccc2)cc2c(=O)n3ccccc3nc2n1CCCN1CCOCC1,90,?,444*[may fluoresce violet],?,45*[may fluoresce violet]
COc1cc(NC(=O)c2c(-c3ccccc3Cl)noc2C)c2ncccc2c1,62,?,160,?,18*[may fluoresce violet]
Nc1cc(OC(=O)c2cccs2)nn1S(=O)(=O)c1ccc(F)cc1,98,90,93,94,98

# Screens from PubChem.
